# In PMC13494018:
# A number with no mark means an inactive call. How the calls were made is not given here.
# Molecular target: CD276, Q5ZPR3
# Sequence (Q5ZPR3 whole entry): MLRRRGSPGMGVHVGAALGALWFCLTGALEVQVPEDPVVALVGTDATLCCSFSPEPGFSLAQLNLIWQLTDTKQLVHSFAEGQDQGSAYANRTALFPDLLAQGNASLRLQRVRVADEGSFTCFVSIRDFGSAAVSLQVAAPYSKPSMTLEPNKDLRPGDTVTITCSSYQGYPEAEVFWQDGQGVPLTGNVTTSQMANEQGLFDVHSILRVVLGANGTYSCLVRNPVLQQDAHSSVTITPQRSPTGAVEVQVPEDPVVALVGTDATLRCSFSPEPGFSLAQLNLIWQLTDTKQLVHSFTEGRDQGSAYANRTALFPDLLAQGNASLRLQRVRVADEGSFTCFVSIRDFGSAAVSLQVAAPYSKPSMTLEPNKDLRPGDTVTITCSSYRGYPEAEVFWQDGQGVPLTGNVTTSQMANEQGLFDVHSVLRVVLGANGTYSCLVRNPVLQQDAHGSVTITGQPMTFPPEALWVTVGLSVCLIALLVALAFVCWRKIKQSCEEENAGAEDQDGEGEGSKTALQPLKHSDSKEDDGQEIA
row,Binder,binding in a display sort
1,design_619_5728adc2-0aea-404f-92dd-a4575c53f550_103_dldesign_0_cycle1_af2pred (protein) SEAERYAEAAKKLAQVAKDIAAAFPANPELKKEAEKAKKYAEKAEKLVKEGGSAEEVLKEYEKARAALARATKLAIAA,not found
2,design_619_5728adc2-0aea-404f-92dd-a4575c53f550_74_dldesign_0_cycle1_af2pred (protein) DLDAVIATGMLALGKANAALAAARAGTATAAELEAAAAEAEAAAALAAALAAQSSTMAWLAAQLKKAAAELRAAAAKLKA,not found
3,design_618_d4ffd631-0ea2-432e-ba0f-bd3d6297b2a0_1447_dldesign_0_cycle1_af2pred (protein) MQGHIDRLNRGAEAALAAAESGEITEEQARIIRNGAMIAYDAAEAYEKTTRAAELLQTTPEGREEGGKILRELAEKMLARAKELL,not found
4,design_618_d4ffd631-0ea2-432e-ba0f-bd3d6297b2a0_442_dldesign_0_cycle1_af2pred (protein) AAATRATADAALAELERVGEVAVTVAKSALEAGFSKETALKIGTSLVENVVTGATAAVADDPAAQARIRAAGERIKEEIRKAL,not found
5,design_618_d4ffd631-0ea2-432e-ba0f-bd3d6297b2a0_2296_dldesign_0_cycle1_af2pred (protein) DKYATEAKKYAEEAEKLAKEAKKEAKKVGEAAKELAKQAEAAAKTAKIAAEGAEAATDPAARALALKVAEQAYKQAKKLLKEIKKL,not found
6,design_618_d4ffd631-0ea2-432e-ba0f-bd3d6297b2a0_687_dldesign_0_cycle1_af2pred (protein) AAAQQLAVQSATAFARQAIAAAQAALELAKADPSAKEEIERLLNQARASLQNALLVGQSSPEAAAIAQEAQATVEKLAAETAKAAAA,not found
7,design_618_d4ffd631-0ea2-432e-ba0f-bd3d6297b2a0_2465_dldesign_0_cycle1_af2pred (protein) AAAAQAAAILAAAQQGINDTTALLEKYKDVATPETVALFNKALAYFSKAAALALRGTQPAEAAAALAKGQEEAKKGEELLKKEVE,not found
8,design_618_d4ffd631-0ea2-432e-ba0f-bd3d6297b2a0_400_dldesign_0_cycle1_af2pred (protein) SSSLIDRLTGIALKGLSIAQGVLDKVEAGEATPEEIEEGIKAAEESEKAAKELSKLLAAQPAASEYYKKLAERAKEYKEKLKKALA,not found
9,design_618_d4ffd631-0ea2-432e-ba0f-bd3d6297b2a0_1177_dldesign_0_cycle1_af2pred (protein) AQATLASAQALTNAAETALKTSPEYAPLALQLAQQGIELAKQAAKEGAKEDPATAKEAKEVQKKAEEVAKQAQKILA,not found
10,design_618_d4ffd631-0ea2-432e-ba0f-bd3d6297b2a0_2461_dldesign_0_cycle1_af2pred (protein) STAFFQEATKLIEEAGEVANRVPEVAPLANKAITAASKAMLAAAQGNEAAAKAYFDEAKKLLEEAKKKAKELLE,not found
11,design_618_d4ffd631-0ea2-432e-ba0f-bd3d6297b2a0_2021_dldesign_0_cycle1_af2pred (protein) AALAAQGRAIARTMRIAVLNAATAAEAAAIADTFGTTLLNLADLASPEEQRAIVEATRAEAEEVAAENPEAGAAVAATAERLRAHVEA,not found
12,design_618_d4ffd631-0ea2-432e-ba0f-bd3d6297b2a0_1624_dldesign_0_cycle1_af2pred (protein) MKAEVEALREQVSKAVNAATKAGSAAALKDGLASSQKLSEVMEEVGELVKKGNEATKKGEYEEALKYYQKAIEIATDAKAYFEKVAAA,not found
13,design_618_d4ffd631-0ea2-432e-ba0f-bd3d6297b2a0_941_dldesign_0_cycle1_af2pred (protein) SEEVKKALEEVEKLLDEAIKAAKAGDIGTAAVLLAKAAAIADKAHPEAGAVIRQGLAEAIAAAADPEKAAKVIEEAREKVKKILEA,not found
14,design_618_d4ffd631-0ea2-432e-ba0f-bd3d6297b2a0_2235_dldesign_0_cycle1_af2pred (protein) EEDEKILESAKKMKEVAKDLAEYAKTSTAEVAKIAANSAEALARILKETAKESKKKEEIEKLAKEAEEYAKEAKETAKKK,not found
15,design_618_d4ffd631-0ea2-432e-ba0f-bd3d6297b2a0_1622_dldesign_0_cycle1_af2pred (protein) SKEEREKIYKEALKNLEKMGTLLLDLAAQGSAADVAAAKAAIEEAKKLIEEAKKANPEEAKKLAKEAHDILSKALAAVSKSVIA,not found
16,design_618_d4ffd631-0ea2-432e-ba0f-bd3d6297b2a0_472_dldesign_0_cycle1_af2pred (protein) MNEAQRIAAARGAARVAAAAAEKDPALGKAILAGAAATFADSPAALKALAATAREEAEKASPEAGAALKAAAAEVEAAAA,not found
17,design_618_d4ffd631-0ea2-432e-ba0f-bd3d6297b2a0_2000_dldesign_0_cycle1_af2pred (protein) RAAAVEAALAYARAVAETDASLEAARAAFERAKALLPEAPEAAGTLAGAALVAGSNPALGERLFAAGAARAA,not found
18,design_618_d4ffd631-0ea2-432e-ba0f-bd3d6297b2a0_2173_dldesign_0_cycle1_af2pred (protein) SSAKEKAKKLAEEAKKIADKAIAQAKALAADKGAANAVLLDAIKELSELAKKAYALDPAYADKINAYAQELVKQMAAIAG,not found
19,design_618_d4ffd631-0ea2-432e-ba0f-bd3d6297b2a0_1565_dldesign_0_cycle1_af2pred (protein) MEEELKKIEEVKELGKKIGEELAKKILEYAKENASLPIEEILRKMVEMTREAVEKIYKLIPSELAEIGARIVWGAGSQAMIQGVRLIG,not found

row,Binder,binding in a display sort
1,design_618_d4ffd631-0ea2-432e-ba0f-bd3d6297b2a0_1274_dldesign_0_cycle1_af2pred (protein) MSPEEAKAQAEELAKQAKENKAKALATVADPAKAGEHIVQIAKNAAALQRIAAEVPEVAAYAKAKAREASKYLAEASTAAAAA,not found
2,design_618_d4ffd631-0ea2-432e-ba0f-bd3d6297b2a0_2243_dldesign_0_cycle1_af2pred (protein) AAAAATALAKATAEALVRSAERGNAETARKLAEVAKGLAEGEAAAGDEEAAKAAAEAAKKIEAIAKEKAA,not found
3,design_618_d4ffd631-0ea2-432e-ba0f-bd3d6297b2a0_2266_dldesign_0_cycle1_af2pred (protein) SADVELGKEKGKELAEKIKEAAKKGLKAGDPEAAGKEMNKIVQEAIKFAATLSPEAASVLLSIVIETAKEESAKLKAA,not found
4,design_618_d4ffd631-0ea2-432e-ba0f-bd3d6297b2a0_931_dldesign_0_cycle1_af2pred (protein) AAAAEAALARAVAVLGRAFQQAVASPDLAEADALLDAGLAEALAITAADPEAAAAVRRLAAQMRAKVRELVS,not found
5,design_618_d4ffd631-0ea2-432e-ba0f-bd3d6297b2a0_955_dldesign_0_cycle1_af2pred (protein) AAASEIMAKFAAGVAKNVAAVLKEDPEKGIEVGKKLAEIILAADPQAGAKLAQAFAEYVKKYAPLIPADKKAAAEAYFNALAEKGA,not found
6,design_618_d4ffd631-0ea2-432e-ba0f-bd3d6297b2a0_848_dldesign_0_cycle1_af2pred (protein) MERAISLGKAAAVAGIAGSTAALKNIVKTIAKLSPEEAKKAAEVAAKEIIKAPNAKEMLKAAADAAKEVGTESGKAAAEVFEKAAKKA,not found
7,design_619_5728adc2-0aea-404f-92dd-a4575c53f550_149_dldesign_0_cycle1_af2pred (protein) SPAQEAARAEADRAAEAIAAFAKQIAAAASPELAKEVLAAAEKAAAALAAAKELPAEEARAATDAVWAAANRAAAAAMRQVLAQTT,not found
8,design_619_5728adc2-0aea-404f-92dd-a4575c53f550_130_dldesign_0_cycle1_af2pred (protein) DELFARLEELARALVEEAAKRSPELADIILESYEEGKKIAEELGFGPVTAIAIAAALALRRDPEAGALLRQVFVEVARAAIEAQ,not found
9,design_618_d4ffd631-0ea2-432e-ba0f-bd3d6297b2a0_729_dldesign_0_cycle1_af2pred (protein) AKEEVVEQAKQVAEAALALAKQVSPEWEKKAKEALELVEKAKEGNLEEAQKVAGEVMRIAAEVLAAYTAKQA,not found
10,design_618_d4ffd631-0ea2-432e-ba0f-bd3d6297b2a0_1628_dldesign_0_cycle1_af2pred (protein) AAQAQADQITKAAAEAAIKSAKAMVDINLESARKLAEVAADLGKAAPATAAEIKAAAKAVIEEADKKEAEKA,not found
11,design_618_d4ffd631-0ea2-432e-ba0f-bd3d6297b2a0_719_dldesign_0_cycle1_af2pred (protein) AAALAEVQEKALEAAKKASELAREARKAGDEEKAKKFEELMNTLMSAAGAAAQDLEAAKEKIDKAIKEIEELAKN,not found
12,design_618_d4ffd631-0ea2-432e-ba0f-bd3d6297b2a0_800_dldesign_0_cycle1_af2pred (protein) MSEAAKEVAELAEYVSKQAKEAGNEEAAKLAKEGAELAKEGAKDPSTAGEKIAEALKLYIQASQQLVAYQQA,not found
13,design_619_5728adc2-0aea-404f-92dd-a4575c53f550_132_dldesign_0_cycle1_af2pred (protein) AEAAAALAAAMRAATDAAVAEAATGTGEGIAKALHVANLARAAAEANPETAAEHRAYAERALAAAKAAQAAAIAAA,not found
14,design_618_d4ffd631-0ea2-432e-ba0f-bd3d6297b2a0_2309_dldesign_0_cycle1_af2pred (protein) AGLEIANKALQLAAEATAALKAAAKGTAAEVEALAKKYLDEAKKLKEQATTPQAKAAANIAISAVTTAKKAALAAVA,not found
15,design_618_d4ffd631-0ea2-432e-ba0f-bd3d6297b2a0_1130_dldesign_0_cycle1_af2pred (protein) AEAVAKAALTSAKNLAEMAIRLAESGEKLEEAKKALEVAKAMAEQAEKLNPKYGKEAKAAVEKAEKKLKEAE,not found
16,design_618_d4ffd631-0ea2-432e-ba0f-bd3d6297b2a0_318_dldesign_0_cycle1_af2pred (protein) MEKKEELKKKAEEAIKKLKKLKEEGASPEEINKALAEAVELAKEAAEAGDSETANRLLSEAGRLSIEALKNHAA,not found
17,design_618_d4ffd631-0ea2-432e-ba0f-bd3d6297b2a0_776_dldesign_0_cycle1_af2pred (protein) GAEEELKKAEEMGEIAESIAKQAAKASGSKEAKELLKKAKELVKKAKENAKDKEKIKELLKELSRLAGQAAKQLIAALK,not found
18,design_618_d4ffd631-0ea2-432e-ba0f-bd3d6297b2a0_1320_dldesign_0_cycle1_af2pred (protein) AAAEAAAAAVRAATAAGVARVEALAAAAGDAEVAALARAEAARIREVGAVLEEIARATGPFGGEVGLKSVATVTANAEARIAEAA,not found
19,design_618_d4ffd631-0ea2-432e-ba0f-bd3d6297b2a0_1745_dldesign_0_cycle1_af2pred (protein) SAARLAEQRARAAELRERAEEALKRAEQVEKKNPAAGAAVRALVRQALRQVELGLADPENAERYLDSARRNLEVAQGIIDATL,not found
